Records with an inconclusive call do not appear. Values without a mark were called inactive. Active and inactive are the calls of the source. Unless noted, calls follow the shape of the dose curve; as a rule, active = well fitted curve in the direction sought with a large enough effect in the repeat runs; inconclusive = weak or mixed curves; inactive = no such curve, though single readings can be large; an effect the other way counts as inactive or inconclusive.

Assay [1] addresses Aryl hydrocarbon receptor (Homo sapiens) (UniProt P35869). The assay is described as follows: qHTS assay to identify small molecule that activate the aryl hydrocarbon receptor (AhR) signaling pathway (AID 743085). Also: nearly all actives have a fitted effect of over 15% in size. Also: potency is read from the fitted curve at half-maximal effect.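 As to activation: HG2L7.5c1 human HepG2 liver cells with stably integrated DRE-driven firefly reporter; series mostly up to about 70 µM.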 Put shortly:
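Measured in HG2L7.5c1 cells: CellTiter-Fluor signal (30 min incubation, 37C) for viability, then luciferase luminescence (30 min, room temperature). Compound contact time was 24 h at 37C, following a 5 h pre-incubation.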
A general note: In qHTS, concentration-response curves come from the screen itself.

A short description of assay [2]: qHTS assay to identify small molecule that activate the aryl hydrocarbon receptor (AhR) signaling pathway - cell viability counter screen (AID 743086).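 Also: HepG2 liver cells carrying the AhR DRE luciferase reporter; series mostly up to about 70 µM; nearly all actives have a fitted effect of over 45% in size.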 Put shortly:
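HepG2-AhR-luc (HG2L7.5c1) cells, 4000/well, were preincubated 5 h at 37C, exposed to compound in qHTS format for 24 hr at 37C, then given CellTiter-Fluor for 30 min; viability was read as fluorescence in the reporter wells.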

The target in assay [3] is Peroxisome proliferator-activated receptor gamma (Homo sapiens) (UniProt P37231). The assay is described as follows: qHTS assay to identify small molecule agonists of the peroxisome proliferator-activated receptor gamma (PPARg) signaling pathway (AID 743094; active = well fitted activation curve with a large enough effect in the signal ratio in the repeat runs, not every such curve was filed as active; the % refers to the signal ratio). In a few lines:
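HEK293H PPARg-bla cells, 5 h settle at 37C/5% CO2; compound (DMSO) 17 h, 37C; B/G FRET substrate 1 h RT; fluorescence intensity read-out. qHTS format.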

Assay [4] shares this target. The assay is described as follows: qHTS assay to identify small molecule antagonists of the peroxisome proliferator-activated receptor gamma (PPARg) signaling pathway (AID 743191; calls by dose curve; also: series mostly up to about 63 µM; nearly all actives have a fitted effect of over 30% in size). Put shortly:
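GeneBLAzer PPARg UAS-bla HEK293H cells carrying a UAS-driven beta-lactamase reporter were plated at 3000 cells/well, preincubated 5 h at 37C, then given compound for 17 h at 37C; LiveBLAzer B/G FRET substrate was read after 1 h at room temperature.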

A short description of assay [5]: qHTS assay to identify small molecule antagonists of the peroxisome proliferator-activated receptor gamma (PPARg) signaling pathway - cell viability counter screen (AID 743194). Also: nearly all actives have a fitted effect of over 55% in size. In a few lines: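 PPARg-UAS-bla HEK293H cells were plated, rested 5 h at 37 C, then treated with compounds plus rosiglitazone (50 nM final) for 17 h at 37 C; viability was then read by CellTiter-Glo luminescence after 30 min at room temperature.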

The nature of assay [6]: qHTS assay for small molecule agonists of the antioxidant response element (ARE) signaling pathway (AID 743202; active = well fitted activation curve with a large enough effect in the signal ratio in the repeat runs, not every such curve was filed as active; the % refers to the signal ratio). Put shortly: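 Following a 16 h, 37 C exposure of reporter HepG2 cells (ARE-driven beta-lactamase, 2,000 cells/well) to compounds, FRET substrate was applied for 2 h at room temperature and fluorescence intensity recorded.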
A short description of assay [7]: qHTS assay for small molecule agonists of the antioxidant response element (ARE) signaling pathway - cell viability counter screen (AID 743203; calls by dose curve; also: nearly all actives have a fitted effect of over 55% in size). Put shortly: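 Luminescence read-out (CellTiter-Glo, 30 min at room temperature) measured cell viability in the same wells as the ARE beta-lactamase reporter. HepG2 ARE-bla cells were treated with compounds for 16 hrs at 37C/5% CO2.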

Assay [8] is described as follows: qHTS assay for small molecule activators of the heat shock response signaling pathway - cell viability counter screen (AID 743209). Also: nearly all actives have a fitted effect of over 50% in size. Put shortly: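 HSE-bla HeLa; 1500 cells/well; overnight 37 C, 5% CO2; compound 5 h 37 C; LiveBLAzer B/G substrate 2.5 h RT; CellTiter-Glo 30 min RT; luminescence.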
The nature of assay [9]: qHTS assay for small molecule activators of the heat shock response signaling pathway (AID 743210; active = well fitted activation curve with a large enough effect in the signal ratio in the repeat runs, with a control signal flat, not every such curve was filed as active; the % refers to the signal ratio; also: series mostly up to about 63 µM). Put shortly: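 Heat shock element–beta-lactamase HeLa reporter cells; qHTS with compounds for 5 h at 37 C; detection by FRET substrate fluorescence after 2.5 h at RT.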
In assay [10] the target is Peroxisome proliferator-activated receptor delta (Homo sapiens) (UniProt Q03181). The assay is described as follows: qHTS assay to identify small molecule agonists of the peroxisome proliferator-activated receptor delta (PPARd) signaling pathway (AID 743212; calls by dose curve). In a few lines: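 Beta-lactamase reporter read by fluorescence (LiveBLAzer B/G FRET, 2 h, room temperature). Test agents, in DMSO, incubated at 37 C with PPARd-bla HEK293H cells.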
Sequence of Peroxisome proliferator-activated receptor delta (Homo sapiens) (Q03181 whole entry, looked up): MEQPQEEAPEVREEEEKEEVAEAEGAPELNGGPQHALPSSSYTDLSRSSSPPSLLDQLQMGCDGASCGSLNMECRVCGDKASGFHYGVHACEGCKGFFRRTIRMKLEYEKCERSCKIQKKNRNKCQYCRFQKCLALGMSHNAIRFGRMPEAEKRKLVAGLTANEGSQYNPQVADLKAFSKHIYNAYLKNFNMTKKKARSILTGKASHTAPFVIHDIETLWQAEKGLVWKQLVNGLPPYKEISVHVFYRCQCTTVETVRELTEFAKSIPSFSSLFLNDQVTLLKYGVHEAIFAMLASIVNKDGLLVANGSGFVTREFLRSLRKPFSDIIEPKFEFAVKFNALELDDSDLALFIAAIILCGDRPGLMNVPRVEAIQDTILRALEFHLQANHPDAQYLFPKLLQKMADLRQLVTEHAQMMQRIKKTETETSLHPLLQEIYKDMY

The nature of assay [11]: qHTS assay to identify small molecule agonists of the farnesoid-X-receptor (FXR) signaling pathway - cell viability counter screen (AID 743218). Also: nearly all actives have a fitted effect of over 45% in size. Put shortly:
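Luminescence from CellTiter-Glo, read after 30 min at RT, reports viability of GeneBLAzer FXR-UAS-bla HEK 293T cells treated 16 h with compounds in the wells used for the beta-lactamase reporter.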

Assay [12] is described as follows: qHTS assay to identify small molecule antagonists of the farnesoid-X-receptor (FXR) signaling pathway - cell viability counter screen (AID 743221; active = well fitted cell-killing curve with a large enough effect in the repeat runs, not every such curve was filed as active; also: nearly all actives have a fitted effect of over 50% in size). Put shortly:
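Compound effects on cell number were measured as CellTiter-Glo luminescence in HEK 293T cells expressing FXR-UAS-bla, after 16 h at 37 C with 50 uM CDCA (final).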

Assay [13] has as its target Vitamin D3 receptor (Homo sapiens) (UniProt P11473). The experiment in a line: qHTS assay to identify small molecule agonists of the vitamin D receptor (VDR) signaling pathway (AID 743222; calls by dose curve). In a few lines: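 Beta-lactamase reporter readout (LiveBLAzer B/G FRET, 2 h RT) in VDR-bla cells after 16 h compound treatment at 37C, 5% CO2; cells pre-incubated 4 h before pin transfer of DMSO solutions.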

Assay [14] is described as follows: qHTS assay to identify small molecule agonists of the vitamin D receptor (VDR) signaling pathway - cell viability counter screen (AID 743224). Also: series mostly up to about 63 µM; nearly all actives have a fitted effect of over 50% in size. In a few lines: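 Cytotoxicity counter screen: VDR-bla cells, 16 h compound exposure at 37C, 5% CO2; CellTiter-Glo luminescence, 30 min RT, same wells as bla read.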
Assay [15] can be described thus: qHTS assay to identify small molecule agonists of the peroxisome proliferator-activated receptor delta (PPARd) signaling pathway - cell viability counter screen (AID 743211). Also: nearly all actives have a fitted effect of over 55% in size. Put shortly: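 Following 5 h plating at 37 C and 5% CO2, PPARd UAS-bla HEK293H cells took up test compounds for 17 h. Viability was quantified by luminescence 30 min after CellTiter-Glo addition at room temperature.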

The target in assay [16] is Bile acid receptor (Homo sapiens) (UniProt Q96RI1). The assay is described as follows: qHTS assay to identify small molecule antagonists of the farnesoid-X-receptor (FXR) signaling pathway (AID 743217; active = well fitted inhibition curve with a large enough effect in the signal ratio in the repeat runs, not every such curve was filed as active; the % refers to the signal ratio). Put shortly: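 Read-out: beta-lactamase FRET fluorescence (LiveBLAzer B/G substrate, 2 h, room temperature) in GeneBLAzer FXR-UAS-bla HEK 293T cells. Compounds were co-dosed with 50 uM chenodeoxycholic acid (final) and incubated 16 h at 37 °C.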
Sequence of Bile acid receptor (Homo sapiens) (Q96RI1 whole entry, looked up): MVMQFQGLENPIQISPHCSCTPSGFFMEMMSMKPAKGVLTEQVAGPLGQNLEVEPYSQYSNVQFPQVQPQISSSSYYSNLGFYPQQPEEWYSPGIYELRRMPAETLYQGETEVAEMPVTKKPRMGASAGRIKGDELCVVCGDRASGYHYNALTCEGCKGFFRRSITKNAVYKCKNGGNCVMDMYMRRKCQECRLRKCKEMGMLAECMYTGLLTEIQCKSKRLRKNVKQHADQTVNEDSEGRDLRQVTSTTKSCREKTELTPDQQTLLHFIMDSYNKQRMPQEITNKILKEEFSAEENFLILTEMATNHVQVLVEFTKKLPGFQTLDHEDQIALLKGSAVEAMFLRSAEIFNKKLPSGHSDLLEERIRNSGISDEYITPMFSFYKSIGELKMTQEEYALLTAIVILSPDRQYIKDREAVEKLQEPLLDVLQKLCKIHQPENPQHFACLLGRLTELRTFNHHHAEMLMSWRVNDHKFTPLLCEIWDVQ

The target is the same in assay [17]. The assay is described as follows: qHTS assay to identify small molecule agonists of the farnesoid-X-receptor (FXR) signaling pathway (AID 743220; active = well fitted activation curve with a large enough effect in the signal ratio in the repeat runs, not every such curve was filed as active; the % refers to the signal ratio). In a few lines: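 FXR-UAS-bla HEK 293T cells carrying a UAS-driven beta-lactamase reporter were plated for 5 h at 37C/5% CO2, then exposed to DMSO-dissolved Tox21 10K compounds for 16 h at 37C. A LiveBLAzer B/G FRET substrate was loaded for 2 h at room temperature before fluorescence reading.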

Assay [18] deals with Vitamin D3 receptor (Homo sapiens) (UniProt P11473). The assay is described as follows: qHTS assay to identify small molecule antagonists of the vitamin D receptor (VDR) signaling pathway (AID 743223; active = well fitted inhibition curve with a large enough effect in the signal ratio in the repeat runs, not every such curve was filed as active; the % refers to the signal ratio). Put shortly: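 Beta-lactamase activity in VDR-bla cells is measured by FRET substrate fluorescence (2 h, room temperature) after cells spend 16 h at 37C with test compound and 3 nM final 1alpha,25-dihydroxyvitamin D3.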
Sequence of Vitamin D3 receptor (Homo sapiens) (P11473 whole entry, looked up): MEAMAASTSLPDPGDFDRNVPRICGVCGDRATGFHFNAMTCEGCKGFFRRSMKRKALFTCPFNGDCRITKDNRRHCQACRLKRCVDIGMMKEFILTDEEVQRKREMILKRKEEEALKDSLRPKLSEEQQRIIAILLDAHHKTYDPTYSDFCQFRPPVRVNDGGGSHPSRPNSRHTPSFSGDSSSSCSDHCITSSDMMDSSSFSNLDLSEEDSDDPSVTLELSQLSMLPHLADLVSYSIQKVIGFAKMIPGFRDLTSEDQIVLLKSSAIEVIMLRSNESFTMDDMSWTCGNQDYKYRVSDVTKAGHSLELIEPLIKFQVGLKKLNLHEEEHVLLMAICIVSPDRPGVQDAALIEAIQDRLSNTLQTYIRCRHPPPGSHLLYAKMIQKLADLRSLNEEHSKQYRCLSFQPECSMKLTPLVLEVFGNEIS

The nature of assay [19]: qHTS assay to identify small molecule antagonists of the peroxisome proliferator-activated receptor delta (PPARd) signaling pathway - cell viability counter screen (AID 743213). Also: nearly all actives have a fitted effect of over 50% in size. Put shortly: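 Same-well viability: cells pre-incubated 5 h, dosed with compound plus 300 nM L165041, kept 17 h at 37 C, FRET substrate 2 h RT, then CellTiter-Glo 30 min RT and luminescence.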
Assay [20] deals with Peroxisome proliferator-activated receptor delta (Homo sapiens) (UniProt Q03181). The experiment in a line: qHTS assay to identify small molecule antagonists of the peroxisome proliferator-activated receptor delta (PPARd) signaling pathway (AID 743215; active = well fitted inhibition curve with a large enough effect in the signal ratio in the repeat runs, not every such curve was filed as active; the % refers to the signal ratio;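 also: cells stimulated with agonist L165041 at 300 nM final during compound exposure; series mostly up to about 62 µM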). Put shortly: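 HEK293H GeneBLAzer PPARd UAS-bla reporter cells; cpd + L165041 300 nM final, 17 h 37 C; LiveBLAzer B/G FRET substrate 2 h RT; fluorescence intensity read-out. Antagonist mode.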

Sequence of Peroxisome proliferator-activated receptor gamma (Homo sapiens) (P37231 whole entry, looked up): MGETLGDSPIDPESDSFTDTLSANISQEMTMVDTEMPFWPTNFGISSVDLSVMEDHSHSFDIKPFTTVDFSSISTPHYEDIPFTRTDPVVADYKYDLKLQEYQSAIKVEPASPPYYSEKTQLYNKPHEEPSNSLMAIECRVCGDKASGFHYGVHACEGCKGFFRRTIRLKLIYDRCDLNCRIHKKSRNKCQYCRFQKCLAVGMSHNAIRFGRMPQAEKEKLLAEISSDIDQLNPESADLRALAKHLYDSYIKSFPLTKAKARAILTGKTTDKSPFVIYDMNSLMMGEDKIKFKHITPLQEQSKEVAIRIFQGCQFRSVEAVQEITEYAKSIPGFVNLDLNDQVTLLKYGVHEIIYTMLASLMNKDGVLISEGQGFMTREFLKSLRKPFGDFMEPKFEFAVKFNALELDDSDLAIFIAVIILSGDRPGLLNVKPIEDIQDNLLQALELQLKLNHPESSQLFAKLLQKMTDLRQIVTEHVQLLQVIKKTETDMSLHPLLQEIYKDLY
Sequence of Aryl hydrocarbon receptor (Homo sapiens) (P35869 whole entry, looked up): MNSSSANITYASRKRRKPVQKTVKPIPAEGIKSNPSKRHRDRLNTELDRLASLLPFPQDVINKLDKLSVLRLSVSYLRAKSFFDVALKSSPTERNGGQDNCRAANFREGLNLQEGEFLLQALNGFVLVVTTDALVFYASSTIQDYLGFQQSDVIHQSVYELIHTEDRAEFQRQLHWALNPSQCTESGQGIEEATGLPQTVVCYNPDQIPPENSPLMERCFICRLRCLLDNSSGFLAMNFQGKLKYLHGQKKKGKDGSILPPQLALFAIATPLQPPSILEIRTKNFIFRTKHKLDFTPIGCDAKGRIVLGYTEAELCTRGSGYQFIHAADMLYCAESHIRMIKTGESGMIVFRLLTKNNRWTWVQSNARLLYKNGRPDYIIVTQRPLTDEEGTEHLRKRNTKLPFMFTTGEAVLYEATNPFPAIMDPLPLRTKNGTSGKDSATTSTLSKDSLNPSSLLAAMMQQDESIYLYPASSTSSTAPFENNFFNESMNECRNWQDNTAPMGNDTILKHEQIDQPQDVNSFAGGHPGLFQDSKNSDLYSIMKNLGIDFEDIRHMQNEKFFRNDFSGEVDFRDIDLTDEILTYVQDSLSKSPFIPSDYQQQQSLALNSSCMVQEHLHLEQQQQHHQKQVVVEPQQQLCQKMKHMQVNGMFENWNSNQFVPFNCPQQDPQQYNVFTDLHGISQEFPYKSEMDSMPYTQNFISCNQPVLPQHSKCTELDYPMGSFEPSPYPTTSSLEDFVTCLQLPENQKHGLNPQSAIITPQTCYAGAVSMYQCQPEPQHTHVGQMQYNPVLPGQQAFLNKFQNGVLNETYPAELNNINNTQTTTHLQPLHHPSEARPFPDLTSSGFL

With `Cc1c(C(=O)c2c[nH]n(C)c2=O)ccc(S(C)(=O)=O)c1C1=NOCC1`, the Potency entry in assay [1], in assay [2], in assay [3], in [6] and in assay [8] was “inactive” in each case. The call in [4], in [5], in assay [7], in assay [9], in [10] and in assay [11] was inactive. Also, the compound was classed as inactive in assay [12], in assay [13] and in assay [14].

Turning to `COc1c2occc2c(OC)c2c(=O)cc(C)oc12`, the Potency in [1] is 114 nM (active). Also, the Potency result in [2], in assay [3], in assay [6] and in assay [8] was “inactive” each time. In addition, the compound was called inactive in assay [4], in [5], in assay [7], in assay [9], in [15] and in [16]. In addition, the result in assay [11], in assay [17], in [12], in [13], in assay [18] and in [14] was inactive.

On to `Nc1nnnn1-c1ccccc1`, for which the Potency entry in assay [1], in assay [2], in assay [3], in assay [6] and in assay [8] was “inactive” in each case. Besides, the outcome in assay [4], in assay [5], in assay [7], in assay [9], in assay [15] and in assay [10] was inactive. For the same compound, the result in assay [19], in assay [16], in assay [11], in [17], in assay [12] and in [13] was inactive. Moreover, in [18], the compound was called inactive.

In the case of `CC(C)(C)NC[C@H](O)COc1cccc2c1CCCC2=O`, the Potency entry in assay [1], in assay [2], in assay [3], in assay [6] and in assay [8] was “inactive” each time. Moreover, the result in assay [4], in assay [5], in [7], in assay [15], in [19] and in assay [11] was inactive. For the same compound, the compound was classed as inactive in assay [12], in assay [13], in [18] and in [14].

Regarding `CN1CCOC(c2ccccc2)c2ccccc2C1` (stereo not given), the Potency entry in assay [1], in [2], in assay [3], in assay [6] and in [8] was “inactive” in each case. Moreover, the call in assay [4], in assay [5], in [7], in assay [15], in assay [10] and in assay [19] was inactive. Further, the outcome in [20], in assay [16], in assay [11], in assay [17], in [12] and in [14] was inactive.

As to `CC(=O)O[C@H]1C[C@@H]2CC[C@@]1(C)C2(C)C`, the Potency entry in assay [1], in assay [2], in [3], in [6] and in assay [8] was “inactive” each time. Besides, the compound was called inactive in assay [4], in [5], in [7], in assay [9], in assay [15] and in assay [19]. Further, the compound was classed as inactive in assay [16], in assay [17], in assay [12], in assay [13] and in assay [14].

For `O=C(O)[C@H](O)c1ccccc1`, the Potency entry in [1], in assay [2], in [3], in assay [6] and in [8] was “inactive” each time. Further, the result in [4], in assay [5], in assay [7], in assay [9], in assay [15] and in assay [10] was inactive. The compound was classed as inactive in [16], in assay [11], in assay [17], in assay [13] and in assay [18].

On to `NCCOCCN`, for which the Potency result in assay [1], in [2], in assay [3], in assay [6] and in [8] was “inactive” in each case. Moreover, the result in [4], in assay [5], in assay [7], in assay [9], in [15] and in assay [10] was inactive. The result in assay [20], in [11], in assay [12], in [13], in [18] and in assay [14] was inactive.
